Measured values: PubChem BioAssay (NCI)
The panel holds about 83,000 compounds, 20% with a hit somewhere; the sample as a whole holds those more often.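 For each line, cells grew in 96-well plates with the test compound present at a single concentration for 48 hours.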 Unmarked numbers belong to inactive results. Active and inactive are the calls of the source. Rule for the calls: active = growth percent below 10; inactive = the rest.

test system: CAKI-1 renal; test: NCI-60 one-dose screen, 48 h (100 = growth as untreated, 0 = no growth, -100 = all killed); conditions: 10 µM unless noted

Row | Structure (SMILES) | growth
1 | CN1C(=O)CCC(N2C(=O)c3cccc(NCCOCCOCCNC(=O)c4cc5c(o4)C(=O)c4ccccc4C5=O)c3C2=O)C1=O (stereo not drawn) | -0.721% (active)
2 | COc1ccccc1NC(=O)Nc1ccc(-c2nc3ccccc3o2)cc1 | 103%
3 | N#C/C=C(\c1ccc([N+](=O)[O-])cc1)n1nnc2cc(Cl)c(Cl)cc21 | 40.9%
4 | O=C(c1ccccc1)c1ccc(N2C(=O)C3C4c5ccccc5C(/C=C/C(=O)c5ccccn5)(c5ccccc54)C3C2=O)cc1 (stereo not drawn) | 49.3%
5 | Cc1cc(-c2ccc(N(C)C)cc2)c2sc(=O)[nH]c2n1 | 46.9%
6 | N#Cc1c(NC(=O)c2ccccc2I)sc2c1CCCC2 | 45%
7 | CCn1c(Sc2nnc(NC(=O)CCN3CCCC3)s2)nc2c1c(=O)n(C)c(=O)n2C | 94.6%
8 | Cl.Fc1c[c-]c(-c2ccccn2)c(F)c1.[Pt].c1ccc([PH+](C[PH+](c2ccccc2)c2ccccc2)c2ccccc2)cc1 | -91% (active)
9 | CCOc1ccc(-c2nc3ccc(-c4nc5ccc(N6CCN(C)CC6)cc5[nH]4)cc3[nH]2)cc1OCC | 40.8%
10 | O=C(NCCN1CCC(O)CC1)c1cc2c(o1)C(=O)c1ccccc1C2=O | -97.1% (active)
11 | Cl.Fc1c[c-]c(-c2ccccn2)c(F)c1.[Pt].c1ccc([PH+](c2ccccc2)c2ccccc2[PH+](c2ccccc2)c2ccccc2)cc1 | -90.5% (active)
12 | O=C(NCCOCCOCCOCCNC(=O)c1cc2c(o1)C(=O)c1ccccc1C2=O)NC12CC3CC(CC(C3)C1)C2 | -5.41% (active)
13 | COc1ccc(/C=C(\C#N)n2nnc3ccccc32)cc1 | 25%

test system: A498 renal; test: as above; conditions: 10 µM unless noted

Row | Structure (SMILES) | growth [%]
14 | Cc1nc2ccc(C(=O)NCc3cc(C(=O)O)c(C)o3)cc2nc1C | 106
15 | Cc1ccc(S(=O)(=O)NN/C(N)=N\S(=O)(=O)c2cc(C)c(Cl)cc2SCc2ccccc2)cc1 | 91
16 | COc1ccc(-c2nnc(SCC(=O)NC3=NN=C(c4ccccc4)CS3)o2)cc1 | 86.4
17 | Cc1cc(=O)c2cc3nc(-c4cccnc4)oc3c(Br)c2o1 | 103
18 | C=C1C(=O)O[C@H]2[C@H]1CC/C(COC(=O)/C=C/C(=O)NCc1ccc(Cn3c(=O)sn(-c4ccccc4)c3=O)cc1)=C\CC[C@@]1(C)O[C@@H]21 | 97.1
19 | COC(=O)c1ccc2oc(NC(=O)c3ccc(N4CCOCC4)c([N+](=O)[O-])c3)nc2c1 | 98.5
20 | COC(=O)c1ccc(CSc2nnc(-c3ccncc3)o2)cc1 | 120
21 | NS(=O)(=O)c1cn(-c2ncnc3nc[nH]c23)ccc1=O | 89.1
22 | COc1ccc(Nc2ncc(Br)c(NCCCNC(=O)C3CCC3)n2)cc1 | 26.1
23 | C[C@@H]1CC[C@@H]2[C@@H]1[C@H](OC(=O)/C=C/c1ccccc1)[C@]1(CCCOCCOCCOCCOC(=O)CCCC[C@@H]3SC[C@@H]4NC(=O)N[C@@H]43)C[C@@H](OC(=O)CO)[C@@]2(C)O1 | 97.1
24 | CCCCCCCC/C=C/CCCCCCCC1=NCC[N+]1(CCO)CCO | 73.4
25 | CCOC(=O)N1CCc2c(sc3c2C(=O)N[C@H](c2ccc(OC)cc2)N3)C1 | 96.4

test system: CCRF-CEM leukemia; test: as above; conditions: 10 µM unless noted

Row | Structure (SMILES) | growth
26 | O=C1Nc2ccccc2/C1=N/N=C/c1c[nH]c2ccccc12 | 83.3%
27 | Cc1nc2ccc(C(=O)NCc3cc(C(=O)O)c(C)o3)cc2nc1C | 97.1%
28 | Cc1ccc(S(=O)(=O)NN/C(N)=N\S(=O)(=O)c2cc(C)c(Cl)cc2SCc2ccccc2)cc1 | 74.1%
29 | COc1ccc(-c2nnc(SCC(=O)NC3=NN=C(c4ccccc4)CS3)o2)cc1 | 90.8%
30 | Cn1ncc2c(Nc3ccc(Br)cc3)nc(Nc3ccc(Br)cc3)nc21 | 27.8%
31 | Cc1cn(C2CCCCC2)c(=O)[nH]c1=O | 117%
32 | Cl.Fc1c[c-]c(-c2ccccn2)c(F)c1.[Pt].c1ccc(P(c2ccccc2)C([PH+](c2ccccc2)c2ccccc2)[PH+](c2ccccc2)c2ccccc2)cc1 | 17.3%
33 | N=C(N)c1ccc(-c2ccc(-c3ccc(Cl)c(Cl)c3)o2)cc1 | -24.9% (active)
34 | Cc1cc(=O)c2cc3nc(-c4cccnc4)oc3c(Br)c2o1 | 94.1%
35 | C=C1C(=O)O[C@H]2[C@H]1CC/C(COC(=O)/C=C/C(=O)NCc1ccc(Cn3c(=O)sn(-c4ccccc4)c3=O)cc1)=C\CC[C@@]1(C)O[C@@H]21 | -30.6% (active)
36 | Cc1ccc(/C=C(\C#N)n2nnc3cc(Cl)c(Cl)cc32)cc1 | 9.85% (active)
37 | N=C(N)c1ccc(-c2ccc(-c3ccc(Cl)c(Cl)c3)o2)nc1 | 2.34% (active)
38 | COc1ccccc1C(=O)NC(=S)Nc1ccc(-c2nc3ccccc3[nH]2)cc1 | 80.8%
39 | COC(=O)c1ccc2oc(NC(=O)c3ccc(N4CCOCC4)c([N+](=O)[O-])c3)nc2c1 | 90.3%
40 | COC(=O)c1ccc(CSc2nnc(-c3ccncc3)o2)cc1 | 99.3%
41 | N#C/C(=C\c1ccc2c(c1)OCO2)n1nnc2ccccc21 | 18.3%
42 | O=C(NC(=S)Nc1ccc(-c2nc3ccccc3[nH]2)cc1)c1ccc2ccccc2c1 | 49.6%
43 | COc1cc2c(c(OC)c1OC)C(=O)/C(=C/c1cc(C)c(O)c(C)c1)S2 | 25%
44 | COc1ccc(-c2cc(-c3ccc(Nc4nc(Nc5ccccc5)nc(Nc5ccc(Cl)cc5)n4)cc3)nc(N)c2C#N)cc1 | 3.41% (active)

Row | Structure (SMILES) | growth
45 | Cc1c(Cl)cccc1NS(=O)(=O)c1ccccc1 | 124%
46 | CCn1c(Sc2nnc(NC(C)=O)s2)nc2c1c(=O)n(C)c(=O)n2C | 112%
47 | NS(=O)(=O)c1cn(-c2ncnc3nc[nH]c23)ccc1=O | 94.1%
48 | CN1C(=O)CCC(N2C(=O)c3cccc(NCCOCCOCCNC(=O)c4cc5c(o4)C(=O)c4ccccc4C5=O)c3C2=O)C1=O (stereo not drawn) | 18.4%
49 | COc1ccc(Nc2ncc(Br)c(NCCCNC(=O)C3CCC3)n2)cc1 | 17.2%
50 | COc1ccccc1NC(=O)Nc1ccc(-c2nc3ccccc3o2)cc1 | 101%
51 | N#C/C=C(\c1ccc([N+](=O)[O-])cc1)n1nnc2cc(Cl)c(Cl)cc21 | 9.49% (active)
52 | O=C(c1ccccc1)c1ccc(N2C(=O)C3C4c5ccccc5C(/C=C/C(=O)c5ccccn5)(c5ccccc54)C3C2=O)cc1 (stereo not drawn) | 11.1%
53 | Cc1cc(-c2ccc(N(C)C)cc2)c2sc(=O)[nH]c2n1 | 60%
54 | N#Cc1c(NC(=O)c2ccccc2I)sc2c1CCCC2 | 23.7%
55 | C[C@@H]1CC[C@@H]2[C@@H]1[C@H](OC(=O)/C=C/c1ccccc1)[C@]1(CCCOCCOCCOCCOC(=O)CCCC[C@@H]3SC[C@@H]4NC(=O)N[C@@H]43)C[C@@H](OC(=O)CO)[C@@]2(C)O1 | 98.2%
56 | CCn1c(Sc2nnc(NC(=O)CCN3CCCC3)s2)nc2c1c(=O)n(C)c(=O)n2C | 103%
57 | CCCCCCCC/C=C/CCCCCCCC1=NCC[N+]1(CCO)CCO | 31.4%
58 | CCOC(=O)N1CCc2c(sc3c2C(=O)N[C@H](c2ccc(OC)cc2)N3)C1 | 95.9%
59 | CCOc1ccc(-c2nc3ccc(-c4nc5ccc(N6CCN(C)CC6)cc5[nH]4)cc3[nH]2)cc1OCC | 11.3%
60 | O=C(NCCN1CCC(O)CC1)c1cc2c(o1)C(=O)c1ccccc1C2=O | 2.16% (active)
61 | Cl.Fc1c[c-]c(-c2ccccn2)c(F)c1.[Pt].c1ccc([PH+](c2ccccc2)c2ccccc2[PH+](c2ccccc2)c2ccccc2)cc1 | -43.6% (active)
62 | O=C(NCCOCCOCCOCCNC(=O)c1cc2c(o1)C(=O)c1ccccc1C2=O)NC12CC3CC(CC(C3)C1)C2 | 18.8%
63 | COc1ccc(/C=C(\C#N)n2nnc3ccccc32)cc1 | 18.8%
